HCMV inh: inhibitors of human cytomegalovirus. activity change, negative = inhibition, % at 57.5 µM. 410,000 tested, 4.5% active. HFF cells, HCMV-luciferase reporter, 72 h; stronger effect = lower value; in the data active = activity change below about -60%; inconclusive = no clear call, values can overlap the other calls; inactive = above about -39%; also: % is scaled to controls: 0 for no effect and ±100 for the full control effect
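Screen run at 2 compound doses on HFFs infected with reporter HCMV, MOI 1 PFU/cell. Luciferase activity from cell lysates at 72 h post infection gave inhibition relative to buffer-only and Salinomycin wells.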
Pf growth 48h: inhibits P. falciparum growth in the first generation, 48 h | P. falciparum luciferase growth in erythrocytes, 48 h | Potency, µM (highest dose often 28.7 µM), for inactives: at the highest dose activity change, negative = inhibition, hits mostly inhibitors | 310,000 tested, 5.9% active | AID 504832; also: potency is read from the fitted curve at half-maximal effect; % is scaled to controls: 0 for no effect and ±100 for the full control effect
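Luminescence readout; reporter = integrated firefly luciferase in P. falciparum. RBC culture at 2% hematocrit, 0.1% parasitemia final, 37 C/5% CO2; decreased signal taken as growth inhibition.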
CHX counter: affects cycloheximide protein synthesis inhibition readout, counter-screen. cell reporter, cycloheximide protein synthesis inhibition counterscreen. max response, %. 300,000 tested, 12% active. AID 2314; in the data active = max response mostly above about 13%, no sharp cut-off; inactive = mostly below about 14%; also: read at 38.3 µM for the half of the compounds with a filed dose; 0% is about no effect
Pf growth 96h: inhibits malaria parasite growth, 96 h; P. falciparum luciferase reporter growth, 96 h; Potency, µM (series often up to 28.7 µM), inactives show at the top dose activity change, negative = inhibition, hits mostly inhibitors; 320,000 tested, 6.9% active; AID 504834; also: potency is read from the fitted curve at half-maximal effect; % is scaled to controls: 0 for no effect and ±100 for the full control effect
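Compounds incubated with erythrocytes infected by luciferase-expressing P. falciparum (2% hematocrit, 0.05% parasitemia final) for 96 hours, 37 C in 5% CO2. Growth inhibition scored as decreased luciferase luminescence.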
Shiga toxin inh: inhibitors of Shiga toxin in Vero cells | 290,000 tested, 9.2% active | Vero cells, Shiga toxin protein synthesis inhibition reporter | inhibition, % at 38.7 µM; in the data active = inhibition mostly above about 28%, no sharp cut-off; inactive = mostly below about 43%; also: 0% is about no effect
* hit, by the source's call; u = inconclusive; x = not tested or not shown; ! = not active in a repeat; [ ] = dose if it differs, or a comment. Sampled rows, rich in hits. Any-hit rate of the full collection: about 20%. Unless noted, calls follow the shape of the dose curve; as a rule, active = well fitted inhibition curve with a large enough effect; inconclusive = small, poorly fitted or top-dose-only effect, or another doubt; inactive = no such curve, though single readings can be large or run the other way.

SMILES	HCMV inh	Pf growth 48h	CHX counter	Pf growth 96h	Shiga toxin inh
CC/C(=N\NC(=O)CNC(=O)/C=C/c1ccco1)c1ccccc1	10	50%	-1	-1%	64
COc1ccc(S(=O)(=O)N2CCOC2CNC(=O)C(=O)NCCc2ccc(OC)c(OC)c2)cc1 (configuration not stated)	-68*	-8%	-6	u	-9
O=C1NC(=O)N(Cc2ccc(F)cc2)C(=O)/C1=C\C=C\c1ccco1	-97*	-2%	-2	-2%	11
CC(C)(C)c1ccc(C(=O)Nc2ccc(CN3CCS(=O)(=O)CC3)cc2)cc1	-80*	-17%	17*	u	36
COc1ccc(CC(=O)NCc2ccccn2)cc1OC	4	10µM*	-5	4.7µM*	-6
CCNC(=O)[C@@H]1CCCN1C(=O)[C@H](CCCN=C(N)N)NC(=O)[C@H](CC(C)C)NC(=O)[C@@H](Cc1c[nH]c2ccccc12)NC(=O)[C@H](Cc1ccc(O)cc1)NC(=O)[C@H](CO)NC(=O)[C@H](Cc1c[nH]c2ccccc12)NC(=O)[C@H](Cc1cnc[nH]1)NC(=O)[C@@H]1CCC(=O)N1	x	1.3µM*	x	1.5µM*	x
Cc1ccc(CCN2C(=O)CCC2(C)C(=O)NCc2cccnc2)cc1 (configuration not stated)	28	x	-4	-38%	-12
O=C(CN(C(=O)CSc1nc2ccccc2o1)c1ccccc1F)NC1CCCCC1	-5	2%	-3	145%	-14
CCOC(=O)Cc1csc(Nc2ccc(Cl)cc2)n1	-72*	53%	48*	83%	11*
COCCCNC(=O)CCc1c(C)nc2nc(-c3cc(OC)cc(OC)c3)nn2c1C	0	x	x	x	x
S=c1nn[nH]c2ccccc12	-1	x	x	x	x
Cc1cc(C)c(NC(=O)C2CCN(c3nn4c(=O)cc(C)nc4s3)CC2)c(C)c1	-4	x	x	x	x
CCOC(=O)c1n[nH]n2c1nc(=S)c1ccccc12	-10	-5%	-1	u	-4
COc1ccc(-c2cc(-c3n[nH]c(=S)n3-c3ccccc3OC)[nH]n2)cc1	12	32%	2	17%	6
CN(C(=O)c1ccc2nc(N)sc2c1)c1ccccc1	-11	8%	1	-29%	23
COc1cc2c(cc1OC)CN(C1CC(=O)N(c3c(C)cccc3C)C1=O)CC2 (configuration not stated)	85	6.6µM*	-3	u	20
CN(C)C(=O)c1ccc(Nc2ncnc3sc4c(c23)CCCCC4)cc1	-14	u	-5	u	-6
CN(C(=O)c1ccccc1OCc1ccc(Cl)cc1)c1ccccc1	-27	-1%	1	u	-19
CCOC(=O)/C(C#N)=C/C=C1\C=Cc2ccccc2N1CC	-27	u	-4	u	13
O=C(COc1ccccc1Cl)N1CCCC(N2CCN(c3ccc(F)cc3)CC2)C1 (configuration not stated)	u	12µM*	1	8.3µM*	9
CC(C)C(=O)c1cc2c(cc1NC(=O)c1ccccc1)OCCO2	u	u	-1	u	-4
COc1ccc(NC(=O)COC(=O)Cc2c(F)cccc2Cl)cc1	-39	-9%	45*	13%	33*
O=[N+]([O-])c1cccc(Cl)c1N1CCOCC1	6	20%	-5	u	2
COc1ccc(NC(=O)CSc2ccc3ccccc3c2)cc1S(=O)(=O)N1CCCCC1	-82*	3%	0	-5%	21
CCOc1ccc(Oc2cc(NC(=O)c3ccco3)cc([N+](=O)[O-])c2)cc1	7	6.6µM*	-2	1.7µM*	9
SMILES	HCMV inh	Pf growth 48h	CHX counter	Pf growth 96h	Shiga toxin inh
CC(Sc1nc2ccccc2[nH]1)C(=O)O (configuration not stated)	-14	x	-3	-23%	-15
CC(=O)SCC(Cc1ccccc1)C(=O)NCC(=O)OCc1ccccc1 (configuration not stated)	x	x	-3	x	19
Cc1cc(C(=O)COC(=O)c2ccccc2O)c(C)n1Cc1cccs1	-103*	-51%	3	x	-8
O=C(CN1CCN(CC(=O)Nc2ccccc2Cc2ccccc2)CC1)Nc1ccccc1Cl	-9	u	-3	13µM*	-3
Cn1cc(NC(=O)c2cc(NC(=O)c3cc(NC=O)cn3C)cn2C)cc1C(=O)NCCC(=N)N	x	3.4µM*!	-5	u	-3
C=CCn1c(N)c(C(=O)NCC2CCCO2)sc1=S (configuration not stated)	-62*	10%	-6	28%	-10
Cc1cccc(N(CC(=O)NCc2ccc(F)cc2)C(=O)c2csnn2)c1C	6	u	-2	3%	-12
CC(C)NC(=O)N1[C@@H]2CN(C(=O)c3ccc(F)cc3)c3ccccc3[C@@H]2[C@@H]1CO	-6	x	x	x	x
CC(C)(C)n1nnnc1CN(Cc1ccco1)Cc1cc2cc3c(cc2[nH]c1=O)OCO3	-65*	u	-3	x	-8
CCCC1=[N+](CC)CCn2c(C)ccc21	-29	4.7µM*	-2	29%	-3
O=C(COC(=O)c1ccc([N+](=O)[O-])o1)NCc1ccc2c(c1)OCO2	-83*	x	x	x	x
COc1ccc(Cl)cc1NC(=O)CN1C(=O)CC(C)S(=O)(=O)c2ccccc21 (configuration not stated)	28	u	7	30%	26
CC(C)C(C)NC(=O)COC(=O)/C=C/c1ccc(S(=O)(=O)N2CCc3ccccc32)cc1 (configuration not stated)	-8	u	0	u	-4
O=C(Cc1ccc(F)cc1)N1CCC2(CC1)NCCc1[nH]cnc12	5	-2%	-4	26%	-2
O=C(Nc1cccnc1)c1ccc(Cl)c(S(=O)(=O)N2CCCCCC2)c1	u	10µM*	21*	x	55
Cc1ccc(C2=NS(=O)(=O)N(C)C(C(=O)Nc3cc(C)n(CC(=O)N4CCCCC4)n3)=C2)cc1	4	5%	-3	14%	-6
Cc1cc(C)cc(N(CC(=O)Nc2ccc(C(F)(F)F)cc2)S(=O)(=O)c2c(C)[nH]c(=O)[nH]c2=O)c1	-35	15µM*	1	6%	-4
CCc1ccc2oc(=O)cc(CN(C)Cc3ccccc3)c2c1	-17	8.3µM*	-1	x	-14
O=C(NCc1cccnc1)c1cc(S(=O)(=O)N2CCCCC2)ccc1Cl	-26	8%	-2	x	-1
CCOc1ccccc1C1CC(=O)NC(C)=C1C(=O)OC1CCCCCC1 (configuration not stated)	-33	x	x	x	x
Cc1cc(C)cc(N(CCC(=O)O)S(=O)(=O)c2ccc(Cl)cc2)c1	-69*	5%	-4	-18%	-7
O=C(NNC(=O)c1ccc(Cl)cc1Cl)c1cnccn1	12	u	12	u	28
Cc1cc(C)cc(N2C(=O)NC(=O)/C(=C\C=C\c3ccco3)C2=O)c1	-99*	0%	13	31%	49*
COc1cccc(C(=O)C[n+]2ccccc2/C=N/O)c1	-1	0%	13	-21%	0
CC(C)OC(=O)CSc1nnc(-c2ccc(Cl)cc2Cl)o1	-1	25%	-2	85%	-18
c1ccc2c(-c3nnc(SCc4cn5ccccc5n4)o3)c[nH]c2c1	19	x	7	12µM*	15
CCOc1ccc(CN(C)C(=O)CCl)cc1	-30	6.6µM*	4	12%[5.75 µM]	9
